The first test addresses SLIT1. Nature of the test: pooled miR-30 sensor sort-seq; sequence = guide strand. The settings on record: shRNA.
Regarding TTCTTGCTCTTGATCTGCCCGA, the sensor-assay potency score (higher = more potent) is -0.859.

TTGCTCACACAGCTCGCCCGAA gave a sensor-assay potency score (higher = more potent) of -0.836.

In turn, TTGAGGATCTGCCACAGGCGGA had a sensor-assay potency score (higher = more potent) of -1.35.

For TGAAGGTAGACAGCTGTCCCGG, the sensor-assay potency score (higher = more potent) is -1.03.

In turn, TTGTGGATGCAGCTGATGCGGT yielded a sensor-assay potency score (higher = more potent) of -0.921.

TAAGTTTTTTAAACATCCCAGT displayed a sensor-assay potency score (higher = more potent) of -1.01.

In turn, TTGACATGGGTTCAGATCCGGA registered a sensor-assay potency score (higher = more potent) of -1.04.

Take TTGCTTAAGGAACTGATCTTGT: the sensor-assay potency score (higher = more potent) was -0.323.

In the case of TTCAATCGCAGTTCTGCCGTGG, the sensor-assay potency score (higher = more potent) is 0.209.

TTCAATTTCTGACACCTTGTTG: the sensor-assay potency score (higher = more potent) was -0.171.

The sequence TTGACACTGAGCAACTTCTCAC gave a sensor-assay potency score (higher = more potent) of -0.268.

TTGCAGGTCAGTGAACTGCAGG registered a sensor-assay potency score (higher = more potent) of -1.32.

The target in the next test is SLITRK3. The description is as above. The settings on record: shRNA.
TTGCAGTTGACAGTCAAGCCAA: the sensor-assay potency score (higher = more potent) is -0.544.

For TCTTTTTCCAGCAAGGTCCGGT, the sensor-assay potency score (higher = more potent) is -0.176.

TTTCTCGTAGGTCCTTTCCATG gave a sensor-assay potency score (higher = more potent) of -1.36.

In the case of TTGAACTCAAAGTACAAGTAGT, the sensor-assay potency score (higher = more potent) is -0.338.

TTGATGTGCAAATTACAGGTAC gave a sensor-assay potency score (higher = more potent) of -0.245.

Regarding TTGCACATTTGGGTAACCGGGT, the sensor-assay potency score (higher = more potent) was -0.695.

In the case of TTCATGTAGATATAGTCTCTTT, the sensor-assay potency score (higher = more potent) is -0.676.

Sequence AATGACATTGTAATCTGCCTGC gave a sensor-assay potency score (higher = more potent) of 0.274.

Sequence TTATCCACAACATCCTTCCTCT came in with a sensor-assay potency score (higher = more potent) of 0.0957.

On to TTAACTTCACAGTAGCATGGAT, for which the sensor-assay potency score (higher = more potent) is -0.128.

Sequence TTCTCATTGAGGTCTATCTGGA returned a sensor-assay potency score (higher = more potent) of -0.877.

In turn, TAAAAAAGAACCTTTAACCTAT returned a sensor-assay potency score (higher = more potent) of 0.15.

The next test deals with SLITRK5. Described as above. The settings on record: shRNA.
Take TACAGCAAACGCTAGAGTCTGC: the sensor-assay potency score (higher = more potent) is -0.49.

The sequence TACAGTGTGACACCTCTGCAAA showed a sensor-assay potency score (higher = more potent) of -1.11.

The sequence TACATCTGAATAGTCAGGGCAC gave a sensor-assay potency score (higher = more potent) of 0.215.

As to TTGGATGAGTGACTTCAGCTGG, the sensor-assay potency score (higher = more potent) was found to be 0.319.

In turn, AACATTGCTACCTAGATGCAAA displayed a sensor-assay potency score (higher = more potent) of -1.34.

On to TAATTGACAAACTCATTGGGAT, for which the sensor-assay potency score (higher = more potent) is 0.191.

TTATTCAAGAATAGCAGCTGGA: the sensor-assay potency score (higher = more potent) was -0.212.

Sequence TAATACAGTGTGACACCTCTGC had a sensor-assay potency score (higher = more potent) of 0.818.

Regarding TTCCAGACTGAATCTCGCGGAT, the sensor-assay potency score (higher = more potent) was -0.818.

Consider TAGTCAGAAATAAGTCTCCTTG, for which the sensor-assay potency score (higher = more potent) was -0.638.

In the case of TCGCTCTGGTTCTTCTTCCTGC, the sensor-assay potency score (higher = more potent) is -1.1.

The target in another test is SLMAP. Described as above. The settings on record: shRNA.
With TTTAATGTTATAAATAATCTGG, the sensor-assay potency score (higher = more potent) is -0.423.

TCAACTTCTCTAGTTCACCTTG showed a sensor-assay potency score (higher = more potent) of 0.0522.

For the sequence TATTCTTGTACTTCTGCTGTTT, the sensor-assay potency score (higher = more potent) was -0.0967.

Source of the values: the OligoGym collection.
Note: reference of the scale not given here.
